Experimental data taken from PubChem BioAssay (NCATS).
Records with an inconclusive call do not appear. Activity calls are given as the source filed them. Calls come from the whole dose curve; as a rule, active = well fitted curve in the direction sought with a large enough effect; inconclusive = small, poorly fitted or top-dose-only effect, or another doubt; inactive = no such curve, though single readings can be large; an effect the other way counts as inactive or inconclusive.

Legend:
CRL-7250 = normal cell line; assay: Cytotoxic Profiling of Annotated Libraries Using Quantitative High-Throughput Screening (AID 1296008); details: Five cell lines viability, CellTiter-Glo ATP luminescence, 48-72 h; max response: hits give low values; note: nearly all actives have a fitted effect of over 60% in size; note: potency is the fitted concentration of half-maximal effect; for max response: % is set by controls: 0 for no effect and ±100 for the full control effect
In short: (§1)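 Cells exposed to compounds for 48 or 72 hr at 37 degrees Celsius. Viability read as ATP-coupled luminescence with CellTiter-Glo after 10 min at room temperature.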

HEK293 = assay: as above; details: Five cell lines viability, CellTiter-Glo ATP luminescence, 48-72 h; max response: hits give low values
In short: as §1

HaCat = assay: as above; details: Five cell lines viability, CellTiter-Glo ATP luminescence, 48-72 h; max response: hits give low values
In short: as §1

KB-3-1 = assay: as above; details: Five cell lines viability, CellTiter-Glo ATP luminescence, 48-72 h; max response: hits give low values
In short: as §1

NIH3T3 [1] = assay: as above; details: Five cell lines viability, CellTiter-Glo ATP luminescence, 48-72 h; max response: hits give low values
In short: as §1

HEK293T = assay: qHTS assay to identify novel small-molecules to repurpose for Merkel cell carcinoma treatment (AID 1296009); details: MCC and control cell lines, CellTiter-Glo viability, 72 h; series mostly up to 44.8 µM; note: nearly all actives have a fitted effect of over 60% in size
In short: (§2)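 Dose-response viability screen; 72 hr exposure at 37 degree celsius; CellTiter-Glo added, 10 min room temperature, luminescence read; RLUs scaled between no-cell and DMSO wells.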

NIH3T3 [2] = assay: as above; details: MCC and control cell lines, CellTiter-Glo viability, 72 h; at 44.8 µM (top of the series) unless noted
In short: as §2

C33A = assay: Primary qHTS to identify gynecologic anti-cancer compounds using libraries of approved drugs and bioactive compounds (AID 1345084); details: Gynecologic cancer cell panel viability, ATPlite luminescence, 48 h; series mostly up to 57.5 µM; note: % is set by controls: 0 for no effect and ±100 for the full control effect; nearly all actives have a fitted effect of over 55% in size
In short: (§3)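 Cell viability after 48 h drug treatment, ATPlite luminescence readout; five doses.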

CAOV3 = assay: as above; details: Gynecologic cancer cell panel viability, ATPlite luminescence, 48 h; series mostly up to 57.5 µM
In short: as §3

CASKI = assay: as above; details: Gynecologic cancer cell panel viability, ATPlite luminescence, 48 h; series mostly up to 57.5 µM
In short: as §3

Es-2 = assay: as above; details: Gynecologic cancer cell panel viability, ATPlite luminescence, 48 h; series mostly up to 57.5 µM
In short: as §3

HeLa = assay: as above; details: Gynecologic cancer cell panel viability, ATPlite luminescence, 48 h; series mostly up to 57.5 µM
In short: as §3

C=C(C(=O)OC)C1CCC2(C)C(O[C@@H]3O[C@H](CO)[C@@H](O)[C@H](O)[C@H]3O)CC(=O)C(C)C2C1O (some centres not stated)
inactive: max response (CRL-7250) 1.28% | outcome (HEK293) | max response (HaCat) -1.72% | outcome (KB-3-1) | outcome (NIH3T3 [1]) | Potency (HEK293T) | outcome (NIH3T3 [2]) inactive [at 17.4 µM] | Potency (C33A) | Potency (CAOV3) | Potency (CASKI) | Potency (Es-2) | Potency (HeLa)

CC(=O)O[C@@]1(C)C[C@@H](O)[C@]2(O)C=CO[C@@H](O[C@@H]3O[C@H](CO)[C@@H](O)[C@H](O)[C@H]3O)[C@@H]21
inactive: max response (CRL-7250) -0.355% | outcome (HEK293) | max response (HaCat) 3.46% | outcome (KB-3-1) | outcome (NIH3T3 [1]) | Potency (HEK293T) | outcome (NIH3T3 [2]) inactive [at 17.4 µM] | Potency (C33A) | Potency (CAOV3) | Potency (CASKI) | Potency (Es-2) | Potency (HeLa)

Cc1cc(N2CCCCC2)nc2ccccc12
inactive: max response (CRL-7250) -12.2% | outcome (HEK293) | max response (HaCat) -14.3% | outcome (KB-3-1) | outcome (NIH3T3 [1]) | Potency (HEK293T) | outcome (NIH3T3 [2]) | Potency (C33A) | Potency (CAOV3) | Potency (CASKI) | Potency (Es-2) | Potency (HeLa)

COc1cc(C(=O)OC[C@H]2O[C@H](O[C@@]3(CO)O[C@@H](CO)[C@H](O)[C@H]3O)[C@H](O)[C@@H](O)[C@@H]2O)ccc1O
inactive: max response (CRL-7250) -10.5% | outcome (HEK293) | max response (HaCat) 2.76% | max response (KB-3-1) 4.87% | max response (NIH3T3 [1]) 0.778% | Potency (HEK293T) | Potency (C33A) | Potency (CAOV3) | Potency (CASKI) | Potency (Es-2) | Potency (HeLa)

CN1C(=O)c2ccccc2NC(=O)[C@]12O[C@@H]2c1cccc(O)c1
inactive: max response (CRL-7250) -2% | outcome (HEK293) | max response (HaCat) -7.54% | max response (KB-3-1) 4.06% | max response (NIH3T3 [1]) -15.7% | Potency (HEK293T) | Potency (C33A) | Potency (CAOV3) | Potency (CASKI) | Potency (Es-2) | Potency (HeLa)

CCOC(=O)Nc1nc2ccccc2[nH]1
inactive: max response (CRL-7250) 3.6% | outcome (HEK293) | max response (HaCat) -2.18% | max response (KB-3-1) 2.03% | outcome (NIH3T3 [1]) | Potency (HEK293T) | outcome (NIH3T3 [2]) | Potency (C33A) | Potency (CAOV3) | Potency (CASKI) | Potency (Es-2) | Potency (HeLa)

C=C1C2=CC(O)C(C)C1(C)CC/C(C)=C/CCC1(C)OC1C2=O (configuration not stated)
inactive: max response (CRL-7250) -9.54% | outcome (HEK293) | max response (HaCat) 1.13% | outcome (KB-3-1) | outcome (NIH3T3 [1]) | Potency (HEK293T) | outcome (NIH3T3 [2]) | Potency (C33A) | Potency (CAOV3) | Potency (CASKI) | Potency (Es-2) | Potency (HeLa)

C[C@@H]1CC[C@]2(C)C3(C)CC[C@@]2(OC3=O)[C@@]12C[C@H](c1ccoc1)OC2=O
inactive: max response (CRL-7250) -6.81% | outcome (HEK293) | max response (HaCat) -0.0916% | max response (KB-3-1) -4.36% | max response (NIH3T3 [1]) -0.649% | Potency (HEK293T) | Potency (C33A) | Potency (CAOV3) | Potency (CASKI) | Potency (Es-2) | Potency (HeLa)

COC(=O)C1=CO[C@@H](O[C@@H]2O[C@H](CO[C@@H]3O[C@H](COC(=O)/C=C/c4ccc(O)cc4)[C@@H](O)[C@H](O)[C@H]3O)[C@@H](O)[C@H](O)[C@H]2O)[C@@H]2C(CO)=CC[C@H]12
inactive: max response (CRL-7250) 4.68% | outcome (HEK293) | max response (HaCat) 0.423% | max response (KB-3-1) 6.83% | max response (NIH3T3 [1]) 0.0703% | Potency (HEK293T) | Potency (C33A) | Potency (CAOV3) | Potency (CASKI) | Potency (Es-2) | Potency (HeLa)

OC[C@H]1O[C@@H](n2cnc3c(NCc4ccc(O)cc4)ncnc32)[C@H](O)[C@@H]1O
active: Potency (CRL-7250) 6.51 µM
inactive: outcome (HEK293) | max response (HaCat) -13.2% | max response (KB-3-1) -13.6% | outcome (NIH3T3 [1]) | Potency (HEK293T) | outcome (NIH3T3 [2]) | Potency (CAOV3) | Potency (Es-2)

C[C@@H]1O[C@@H](O[C@H]2[C@H](OC(=O)C34CCC(C)(C)CC3C3=CCC5C6(C)CC(O)C(O[C@@H]7O[C@H](CO)[C@@H](O)[C@H](O)[C@H]7O)C(C)(C(=O)O)C6CCC5(C)C3(CO)CC4)O[C@H](C)[C@H](O)[C@@H]2O)[C@H](O)[C@H](O)[C@H]1O[C@@H]1OC[C@@H](O)[C@H](O)[C@H]1O (some centres not stated)
inactive: max response (CRL-7250) -4.64% | outcome (HEK293) | max response (HaCat) 3.66% | outcome (KB-3-1) | max response (NIH3T3 [1]) 2.3% | outcome (HEK293T) inactive [at 9.27 µM] | activity change, negative = cytotoxicity (C33A) 7.58% [at 11.6 µM] | activity change, negative = cytotoxicity (CAOV3) 18.2% [at 11.6 µM] | activity change, negative = cytotoxicity (CASKI) 8.6% [at 11.6 µM] | activity change, negative = cytotoxicity (Es-2) 0.101% [at 11.6 µM] | activity change, negative = cytotoxicity (HeLa) 10.9% [at 11.6 µM]

CC(C)(C)NCC(O)COc1cccc2c1CCCC2=O (configuration not stated)
inactive: outcome (CRL-7250) | outcome (HEK293) | max response (HaCat) -7.74% | outcome (KB-3-1) | outcome (NIH3T3 [1]) | Potency (HEK293T) | outcome (NIH3T3 [2]) | Potency (C33A) | Potency (CAOV3) | Potency (CASKI) | Potency (Es-2) | Potency (HeLa)

CC1=C2CC3OC3(C)CCC3OC3(C)CC2OC1=O (configuration not stated)
inactive: max response (CRL-7250) -1.41% | outcome (HEK293) | max response (HaCat) -1.36% | outcome (KB-3-1) | max response (NIH3T3 [1]) -7.4% | Potency (HEK293T) | Potency (C33A) | Potency (CAOV3) | Potency (CASKI) | Potency (Es-2) | Potency (HeLa)
